Most compounds without a hit are left out; they make up all but 7.5% or so of the library.
Vaccinia Venus: inhibitors of vaccinia virus (Venus reporter); Vaccinia virus Venus reporter expression, fluorescence; Potency, µM (highest dose often 36.5 µM), without a hit: at the highest dose activity change, negative = inhibition, actives largely listed as inhibitors; hit rate 0.46% among 330,000; calls by dose curve; tested in A549 cells; note: potency is the fitted concentration of half-maximal effect; nearly all actives have a fitted effect of over 30% in size
FMDV antiviral: foot and mouth disease virus antiviral activity. FMDV antiviral cell-based qHTS. Potency, µM (titrated, usually from 57.9 µM), without a hit: at the top dose activity change, negative = inhibition, most hits filed as inhibitors. hit rate 1.2% among 410,000. AID 1159524; calls by dose curve; tested in HEK293T cells; note: read-out not given here; potency is the fitted concentration of half-maximal effect; nearly all actives have a fitted effect of over 45% in size
HCV inh: inhibitors of hepatitis C virus infection; Huh7.5.1 HCVcc-Cre infection, luciferase reporter, 44 h; Potency, µM (series often up to 41.8 µM), inactives show at the top dose activity change, negative = inhibition, actives largely listed as inhibitors; hit rate 3.4% among 340,000; note: potency is the fitted concentration of half-maximal effect
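Compounds are dispensed onto cells plated 4 h earlier at 1,000 per well, with HCVcc-Cre virus (about 0.5 moi) added next. Following 44 h of culture, luminescent signal is measured for 15 sec after 15 min with substrate at room temperature.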
FBPA Giardia inh: blocks Giardia fructose-bisphosphate aldolase activity | A8B2U2 | purified Giardia FBPA | Potency, µM (titrated, usually from 59.6 µM), for the others: top-dose activity, negative = inhibition, hits mostly inhibitors | hit rate 0.71% among 290,000 | AID 2451; note: potency is the fitted concentration of half-maximal effect; nearly all actives have a fitted effect of over 55% in size
Target sequence (A8B2U2 whole entry, looked up): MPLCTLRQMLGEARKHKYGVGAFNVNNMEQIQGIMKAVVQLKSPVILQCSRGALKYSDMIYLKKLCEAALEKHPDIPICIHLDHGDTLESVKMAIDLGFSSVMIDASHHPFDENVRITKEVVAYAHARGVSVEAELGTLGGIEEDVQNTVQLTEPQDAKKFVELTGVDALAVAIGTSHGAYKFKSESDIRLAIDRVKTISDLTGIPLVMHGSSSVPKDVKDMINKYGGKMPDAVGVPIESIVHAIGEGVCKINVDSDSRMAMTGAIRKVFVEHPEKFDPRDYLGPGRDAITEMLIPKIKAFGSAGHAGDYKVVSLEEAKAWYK
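Giardia FBPA (40 nM reagent) was preincubated 10 min at RT with compound (up to 57.5 uM final), then substrate plus GAPDH/TPI/NAD/arsenate coupling system with diaphorase/resazurin was added; resorufin fluorescence (525/598 nm) was read after 20 min.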
Vaccinia mCherry: inhibitors of vaccinia virus infection (mCherry reporter signal); Vaccinia virus mCherry reporter infection, fluorescence; Potency, µM (series often up to 36.5 µM), for inactives: top-dose activity change, negative = inhibition, actives largely listed as inhibitors; hit rate 0.63% among 310,000; calls by dose curve; tested in A549 cells; note: potency is the fitted concentration of half-maximal effect; nearly all actives have a fitted effect of over 35% in size
HCMV inh: inhibitors of human cytomegalovirus; HFF cells, HCMV-luciferase reporter, 72 h; hits give low values; activity change, negative = inhibition, % at 57.5 µM; hit rate 4.5% among 410,000; AID 1259415; in the data active = activity change below about -60%; inconclusive = no clear call, values can overlap the other calls; inactive = above about -39%
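Compounds were evaluated in HFFs infected with an HCMV luciferase reporter virus (MOI 1 PFU/cell). Luciferase in lysates collected 72 h post infection served as the replication measure.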
* marks the source's active call; other numbers are inactive results; i = inactive; ? = inconclusive; . = no result shown; [ ] = another dose, or the depositor's remark. Unless noted, calls come from the whole dose curve; as a rule, active = well fitted curve in the direction sought with a large enough effect; inconclusive = small, poorly fitted or top-dose-only effect, or another doubt; inactive = no such curve, though single readings can be large; an effect the other way counts as inactive or inconclusive. % is set by controls: 0 for no effect and ±100 for the full control effect.

SMILES	Vaccinia Venus	FMDV antiviral	HCV inh	FBPA Giardia inh	Vaccinia mCherry	HCMV inh
CCCCC[C@@H](/C=C/C1C(=O)C=C[C@H]1C/C=C\CCCC(=O)OC)OC(C)=O (some centres undefined)	?	28.2µM*	-9.3%[8.37 µM]	.	?	1.6
Cc1nonc1NC(=O)CSc1nc(C23CC4CC(CC(C4)C2)C3)nc2ccccc12	.	-22.0%	?	-8.1%	.	-68.8*
CC(C)C(=O)N1N=C(c2ccc(NS(C)(=O)=O)cc2)CC1c1cccs1 (centres undefined)	-26.4%	18.9%	?	6.7%	-13.6%	49.6
CC(=O)Nc1ccc(-c2csc(Nc3cccc(C)n3)n2)cc1	-18.3%	27.4%	12.6µM*	-6.6%	?	7.0
CCOc1ccccc1NC(=O)CSc1nccn1-c1ccc(Cl)cc1	-8.1%	-7.8%	.	.	-0.6%	-72.4*
Cc1cccc(NC(=O)CSc2nc3ccccc3nc2N2CCCCC2)c1	4.8%	0.0%	1.1%	3.8%	-5.7%	-84.0*
O=S(=O)(NCC1CCCO1)c1ccccc1 (centres undefined)	.	7.4%	5.5%	5.1%	.	34.4
COc1cc(Cl)c(C)cc1NC(=O)c1nn(C)c2c1CSc1ccccc1-2	-7.1%	-8.1%	.	.	-3.6%	?
COc1cc([N+](=O)[O-])ccc1NC(=O)Nc1cnccn1	.	8.2%	?	0.9%	.	-61.2*
CCN(CC)S(=O)(=O)c1cc(NC(=O)Cc2n[nH]c(=O)c3ccccc23)ccc1C	-4.0%	0.0%	?	2.4%	?	?
O=C(NC1CCCCC1)C(c1ccncc1)N(C(=O)c1csnn1)c1ccc(F)cc1 (centres undefined)	-8.5%	-19.6%	25.4%	4.6%	-26.7%	-13.6
COc1cc(OC)cc(C2=Nn3c(nnc3-c3ccccc3O)SC2)c1	.	.	.	0.4%	.	.
Cc1[nH]n(-c2ccccc2)c(=O)c1C(C[N+](=O)[O-])c1ccc(Br)cc1 (centres undefined)	-21.0%	?	-7.6%	-29.2%	.	-104.3*
COc1cc(NC(=O)c2ccc(OCc3c(C)noc3C)c(OC)c2)cc(OC)c1	.	?	?	.	.	-3.4
COc1cc(CN2CCc3nnc(C(NS(C)(=O)=O)C(C)C)n3CC2)ccc1F (centres undefined)	-0.8%	-8.1%	.	.	0.6%	.
O=C(CCc1ccc(S(=O)(=O)N2CCOCC2)cc1)Nc1nccs1	-12.1%	-20.9%	16.0%	4.2%	.	-7.2
COc1ccccc1CN1CC(C(=O)N2CCC(OC)CC2)CCC1=O (centres undefined)	-7.5%	-1.3%	22.8%	.	i	-63.7*
COc1ccc([N+](=O)[O-])cc1N(CC(O)CN(C)C)S(=O)(=O)c1ccccc1 (centres undefined)	-7.3%	-4.6%	3.8%	0.6%	i	-26.5
CN(C)c1cccc2c1c(NC(=O)Nc1ccc(F)cc1F)nn2C	.	-6.3%	?	?	.	-62.7*
Cc1cc(C)c(S(=O)(=O)n2cnc(C)c2)c(C)c1	-0.8%	-18.9%	.	.	-5.1%	-8.4
CC(C)OC1=CC(=O)OC(c2cccc(Cl)c2)C1 (centres undefined)	-19.0%	-15.5%	.	.	14.3%	?
O=C1CC(=O)N(CCNc2ncc(C(F)(F)F)cc2Cl)C(=O)N1	-13.7%	-15.0%	11.5%	11.6%	.	27.3
Cc1[nH]c2ccccc2c1/C=N/NC(=O)c1cccs1	.	31.4%	?	-15.4%	.	105.0
COc1ccccc1N1CCN(C(=O)Cn2c(=O)n3nc(-c4cccc(C)c4)nc3c3ccccc32)CC1	-8.9%	-7.7%	.	.	-4.6%	14.8
COc1ccc(N(C)C(=O)c2ccc3nc(-c4ccccc4)c(-c4ccccc4)nc3c2)cc1	-29.7%	?	11.2µM*	-1.7%	?	7.7
SMILES	Vaccinia Venus	FMDV antiviral	HCV inh	FBPA Giardia inh	Vaccinia mCherry	HCMV inh
O=C(NC1CCOc2ccccc21)C1CCCC1 (centres undefined)	-10.9%	-3.2%	1.5%	2.5%	i	119.4
C[C@@H]1CN([C@H](C)CO)C(=O)CCCn2cc(nn2)CO[C@H]1CN(C)C(=O)Cc1ccccc1	-16.2%	-14.7%	.	.	-10.3%	5.9
CCOc1ccc(Cn2c(CNS(=O)(=O)c3cccs3)nc3cccnc32)cc1	3.5%	40.1%	.	.	-7.0%	22.6
COC(=O)c1ccc2nc(-c3ccco3)c(Cc3ccccc3C(F)(F)F)n2c1	-8.3%	-24.5%	.	.	-1.7%	37.7
COc1ccc(NS(=O)(=O)c2ccc3c(c2)NC(=O)CO3)c(OC)c1	.	-3.4%	-14.8%	.	.	-1.9
COc1ccccc1N1CCN(C(=O)c2cccc(S(=O)(=O)N3c4ccccc4CC3C)c2)CC1 (centres undefined)	-21.9%	-25.8%	10µM*	.	i	-34.9
O=C(Cc1cccc2ccccc12)NCCOc1ccccc1F	-18.0%	-2.5%	-0.2%	-25.7%	i	-62.6*
Cc1cc(C=O)cc(C)c1[N+](=O)[O-]	-5.3%	.	.	.	-13.6%	.
CCn1c(CCl)nc2cc(S(=O)(=O)N3CCOCC3)ccc21	-17.1%	28.2µM*	?	.	?	19.9
CC1(C)S[C@@H]2[C@H](N3C(=O)C(c4ccccc4)NC3(C)C)C(=O)N2[C@H]1C(=O)O (some centres undefined)	-14.4%	27.2%	.	.	i	.
COc1ccccc1C(C)Nc1ccc(S(=O)(=O)N2CCN(C)CC2)cc1[N+](=O)[O-] (centres undefined)	.	-13.1%	11.2µM*	.	.	-9.5
Cc1ccc(C(=O)CCS(=O)(=O)c2ccc(F)cc2)cc1	.	6.3%	?	7.2%	.	-98.9*
Cc1oc(-c2ccc(Cl)cc2)nc1CN1CCC(C(=O)N2CCc3ccccc3C2)CC1	.	22.4µM*	-17.7%	3.4%	.	.
CN(c1ccccc1)S(=O)(=O)c1cccc(NC(=O)Cc2n[nH]c(=O)c3ccccc23)c1	.	?	10µM*	.	.	?
Cc1ccc(N(C)S(=O)(=O)c2cccc(C(=O)Nc3nc4ccccc4[nH]3)c2)cc1	?	0.0%	11.2µM*	-1.9%	-22.7%	-87.4*
CCOCc1cnc(C)nc1NCC(=O)c1c(C)[nH]c2cc(C)ccc12	-12.8%	.	-13.0%	16.6%	-20.1%	-100.6*
Cc1cc2cc3c(cc2nc1SCC(=O)O)OCCO3	-9.6%	12.6%	12.9%	4.1%	-13.8%	-34.9
CN(C)CCCNC(=O)C[C@H]1C[C@H](C(=O)N2CCCCC2)[C@@]2(CCc3ccccc3)c3[nH]c4ccc(Cl)cc4c3CCN2C1=O	14.1µM*	?	?	.	12.6µM*	12.9
COc1cc(Cl)c(C)cc1Nc1c2c(nc3ccccc13)CCC2	-27.6%	?	.	.	?	-100.7*
CCCC/C(O)=C/c1nc2ccccc2[nH]c1=O	-18.4%	14.4%	3.2%	0.7%	.	-78.9*
CC(C)c1ccc(CN2CCN(C(=O)CCl)CC2)cc1	.	17.8µM*	11.2µM*	-13.3%	.	-68.8*

Screening data as filed in PubChem BioAssay.
